Measurements taken from PubChem BioAssay (NCATS).
Results filed as inconclusive are left out. Active and inactive are the calls of the source. Unless noted, the call rests on the fitted dose curve; in most records, active means well fitted curve in the direction sought with a large enough effect; inconclusive means small, poorly fitted or top-dose-only effect, or another doubt; inactive means no such curve, though single readings can be large; an effect the other way counts as inactive or inconclusive.

How the values were obtained:
[1] = biological target: Alpha-galactosidase (Coffea arabica) (UniProt Q42656); assay: Counterscreen for Glucocerebrosidase Inhibitors: qHTS Assay for Coffee Bean alpha-Galactosidase at pH 4.5 (AID 957); further: series mostly up to about 77 µM
Summary of the method: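 Coffee bean enzyme (2 nM) with 80 uM 4-methylumbelliferyl alpha-D-galactopyranoside in 50 mM citric acid, 0.005% Tween-20, pH 4.5, 20 min at room temperature; compounds 0.7 nM–77 uM. Stopped at pH 10, fluorescence 365/440 nm; AC50 from Hill fits.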

[2] = biological target: Alpha-galactosidase (Coffea arabica) (UniProt Q42656); assay: Counterscreen for Glucocerebrosidase Inhibitors: qHTS Assay for Coffee Bean alpha-Galactosidase at pH 5.9 (AID 998)
Summary of the method: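 Green coffee bean enzyme (2 nM) with 4-methylumbelliferyl alpha-D-galactopyranoside (80 uM) in 50 mM citric acid, 0.005% Tween-20, pH 5.9, 20 min at room temperature; compounds 0.7 nM–77 uM. Stopped at pH 10, fluorescence Ex365/Em440; Hill-fit AC50.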

[3] = Validation screen for inhibitors of Lassa infection (AID 463096; calls by dose curve)
[4] = Inducers of the Endoplasmic Reticulum Stress Response (ERSR) in human glioma: Validation (AID 504836)
Summary of the method: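 Stably transfected U87-MG glioma cells carrying a GRP78-based luciferase sensor; 16 h compound incubation. Luminescence end-point read 10 min after Bright-Glo addition at room temperature.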

[5] = qHTS for Inhibitors of the Functional Ribonucleoprotein Complex (vRNP) of Lassa (LASV) Arenavirus: LASV Primary Screen - GLuc reporter signal (AID 1347082; calls by dose curve; tested in HEK293 reporter line; further: series mostly up to about 57 µM; nearly all actives have a fitted effect of over 60% in size)
[6] = qHTS for Inhibitors of the Functional Ribonucleoprotein Complex (vRNP) of Lassa (LASV) Arenavirus: Viability assay - alamar blue signal for LASV Primary Screen (AID 1347083; calls by dose curve; tested in HEK293 reporter line; further: series mostly up to about 57 µM; nearly all actives have a fitted effect of over 80% in size)
[7] = qHTS for Inhibitors of the Functional Ribonucleoprotein Complex (vRNP) of Lymphocytic Choriomeningitis Arenaviruses (LCMV): Viability assay - alamar blue signal for LCMV Primary Screen (AID 1347085; calls by dose curve; tested in HEK293 reporter line; further: series mostly up to about 57 µM; nearly all actives have a fitted effect of over 80% in size)
[8] = biological target: Nucleoprotein (Lymphocytic choriomeningitis virus (strain Armstrong)) (UniProt P09992); assay: qHTS for Inhibitors of the Functional Ribonucleoprotein Complex (vRNP) of Lymphocytic Choriomeningitis Arenaviruses (LCMV): LCMV Primary Screen - GLuc reporter signal (AID 1347086; calls by dose curve; further: series mostly up to about 57 µM; nearly all actives have a fitted effect of over 70% in size)

Measured: Potency

Chain of Alpha-galactosidase (Coffea arabica) (Q42656 whole entry, looked up): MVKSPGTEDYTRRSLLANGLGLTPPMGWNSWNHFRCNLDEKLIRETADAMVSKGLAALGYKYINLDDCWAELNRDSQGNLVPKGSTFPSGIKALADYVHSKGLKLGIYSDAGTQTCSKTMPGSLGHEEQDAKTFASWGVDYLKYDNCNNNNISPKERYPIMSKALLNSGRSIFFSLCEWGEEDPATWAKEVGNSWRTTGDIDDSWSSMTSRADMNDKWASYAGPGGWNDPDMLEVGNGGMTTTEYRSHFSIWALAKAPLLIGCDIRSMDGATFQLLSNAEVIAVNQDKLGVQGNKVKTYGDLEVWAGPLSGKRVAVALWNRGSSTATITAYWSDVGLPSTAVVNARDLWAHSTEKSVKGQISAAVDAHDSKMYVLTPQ
Chain of Nucleoprotein (Lymphocytic choriomeningitis virus (strain Armstrong)) (P09992 whole entry, looked up): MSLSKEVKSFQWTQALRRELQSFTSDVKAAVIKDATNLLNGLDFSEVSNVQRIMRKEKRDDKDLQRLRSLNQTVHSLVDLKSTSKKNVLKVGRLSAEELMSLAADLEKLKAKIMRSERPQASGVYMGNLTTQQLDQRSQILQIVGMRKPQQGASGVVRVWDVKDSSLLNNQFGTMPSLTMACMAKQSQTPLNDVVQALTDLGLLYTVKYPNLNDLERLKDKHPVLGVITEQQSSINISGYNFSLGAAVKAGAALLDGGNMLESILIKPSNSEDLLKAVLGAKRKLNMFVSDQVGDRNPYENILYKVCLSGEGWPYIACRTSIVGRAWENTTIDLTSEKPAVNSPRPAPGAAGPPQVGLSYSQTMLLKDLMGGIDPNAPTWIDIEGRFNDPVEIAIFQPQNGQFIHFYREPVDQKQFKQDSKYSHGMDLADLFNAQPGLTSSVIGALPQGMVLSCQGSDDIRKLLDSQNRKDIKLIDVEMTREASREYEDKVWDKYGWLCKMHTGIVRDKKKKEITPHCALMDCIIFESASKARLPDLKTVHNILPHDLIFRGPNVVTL

Nc1ccc(-c2nc3ccc(-c4nc5ccc(N)cc5[nH]4)cc3[nH]2)cc1
inactive: [1] | [2] | [3] | [4] | [5] | [6] | [7] | [8]

N[C@@H](Cc1c[nH]c2ccccc12)C(=O)O
inactive: [1] | [2] | [3] | [4] | [5] | [6] | [7] | [8]

CCn1c(=O)[nH]c2cc(Cl)c(Cl)cc21
inactive: [1] | [2] | [3] | [4] | [5] | [6] | [7] | [8]

CC1(C)CCC=[N+]1[O-]
inactive: [1] | [2] | [3] | [4] | [5] | [6] | [7] | [8]

O=C(O)C1CCNCC1
inactive: [1] | [2] | [3] | [4] | [5] | [6] | [7] | [8]

Nc1ccc(-c2ccc3ccccc3n2)cc1
inactive: [1] | [2] | [3] | [4] | [5] | [6] | [7] | [8]

N=c1c[n+](N2CCOCC2)[n-]o1
inactive: [1] | [2] | [3] | [4] | [5] | [6] | [7] | [8]

O=C(O)c1cc2cc(F)ccc2[nH]1
inactive: [1] | [2] | [3] | [4] | [5] | [6] | [7] | [8]

c1ccc(-c2ccccn2)nc1
inactive: [1] | [2] | [3] | [4] | [5] | [6] | [7] | [8]

O=C(O)C1=CCCNC1
inactive: [1] | [2] | [3] | [4] | [5] | [6] | [7] | [8]

Cn1cnc2c(NCc3ccccc3)nc(NCCO)nc21
inactive: [1] | [2] | [3] | [4] | [5] | [6] | [7] | [8]

CC[N+](CC)(CC)CC(=O)Nc1c(C)cccc1C
inactive: [1] | [2] | [3] | [4] | [5] | [6] | [7] | [8]

O=C(O)[C@@H]1C[C@@H](C(=O)O)N1
inactive: [1] | [2] | [3] | [4] | [5] | [6] | [7] | [8]

N#Cc1cc2nc(O)c(O)nc2cc1[N+](=O)[O-]
inactive: [1] | [2] | [3] | [4] | [5] | [6] | [7] | [8]

COc1cccc(C(=O)NCCN2CCN(c3ccc(Cl)cc3)CC2)c1
inactive: [1] | [2] | [3] | [4] | [5] | [6] | [7] | [8]

Cc1ccc2c(c1)C(N1CCN(C)CC1)=Nc1cccnc1N2
inactive: [1] | [2] | [3] | [4] | [5] | [6] | [7] | [8]

O=C(O)c1cc2cc(Cc3cccnc3)ccc2o1
inactive: [1] | [2] | [3] | [4] | [5] | [6] | [7] | [8]

O=C(O)c1ccccc1Nc1ccccc1
inactive: [1] | [2] | [3] | [4] | [5] | [6] | [7] | [8]

COc1cc2c(CCNC(C)=O)c[nH]c2cc1O
inactive: [1] | [2] | [3] | [4] | [5] | [6] | [7] | [8]

Cc1nc(N=Nc2ccc(S(=O)(=O)O)cc2S(=O)(=O)O)c(COP(=O)(O)O)c(C=O)c1O
inactive: [1] | [2] | [3] | [4] | [5] | [6] | [7] | [8]

CC(=O)NNC(=O)N1Cc2ccccc2Oc2ccc(Cl)cc21
inactive: [1] | [2] | [3] | [4] | [5] | [6] | [7] | [8]

C[C@@H](NC(=O)/C(C#N)=C/c1ccc(O)c(O)c1)c1ccccc1
inactive: [1] | [2] | [3] | [4] | [5] | [6] | [7] | [8]

O=C(O)C1=CCCN(CCON=C(c2ccccc2)c2ccccc2)C1
inactive: [1] | [2] | [3] | [4] | [5] | [6] | [7] | [8]

O=c1[nH]c(=O)c2nc3ccccc3nc2[nH]1
inactive: [1] | [2] | [3] | [4] | [5] | [6] | [7] | [8]

NOCC(=O)O
inactive: [1] | [2] | [3] | [4] | [5] | [6] | [7] | [8]

CCCCCCCC/C=C\CCCCCCCC(=O)NCCO
inactive: [1] | [2] | [3] | [4] | [5] | [6] | [7] | [8]

O=C(Nc1cccc(C(=O)Nc2ccc(S(=O)(=O)O)c3cc(S(=O)(=O)O)cc(S(=O)(=O)O)c23)c1)Nc1cccc(C(=O)Nc2ccc(S(=O)(=O)O)c3cc(S(=O)(=O)O)cc(S(=O)(=O)O)c23)c1
inactive: [1] | [2] | [3] | [4] | [5] | [6] | [7] | [8]

[Li+]
inactive: [1] | [2] | [3] | [4] | [5] | [6] | [7] | [8]

Cc1nc(N=Nc2cc(S(=O)(=O)O)c3cc([N+](=O)[O-])cc(S(=O)(=O)O)c3c2)c(COP(=O)(O)O)c(C=O)c1O
inactive: [1] | [2] | [3] | [4] | [5] | [6] | [7] | [8]

O=c1[nH]c2cc(C(F)(F)F)ccc2n1-c1cc(C(F)(F)F)ccc1O
inactive: [1] | [2] | [3] | [4] | [5] | [6] | [7] | [8]

O=C(O)c1ccccc1Nc1cccc(OCc2ccc3ccccc3n2)c1
inactive: [1] | [2] | [3] | [4] | [5] | [6] | [7] | [8]

Cc1cc2c(cc1Cl)N(C(=O)Nc1ccnc3ccccc13)CC2
inactive: [1] | [2] | [3] | [4] | [5] | [6] | [7] | [8]

Cn1c(=O)[nH]c2ncn(C)c2c1=O
inactive: [1] | [2] | [3] | [4] | [5] | [6] | [7] | [8]

CSC(=N)N
inactive: [1] | [2] | [3] | [4] | [5] | [6] | [7] | [8]

NCCNS(=O)(=O)c1cccc2c(Cl)cccc12
inactive: [1] | [2] | [3] | [4] | [5] | [6] | [7] | [8]

CC(=O)SCC[N+](C)(C)C
inactive: [1] | [2] | [3] | [4] | [5] | [6] | [7] | [8]

C/C(=C\c1ccc(C(=O)O)cc1)c1ccc2c(c1)C(C)(C)CCC2(C)C
inactive: [1] | [2] | [3] | [4] | [5] | [6] | [7] | [8]

N=C(N)SCCc1cnc[nH]1
inactive: [1] | [2] | [3] | [4] | [5] | [6] | [7] | [8]

CNCCNS(=O)(=O)c1cccc2cnccc12
inactive: [1] | [2] | [3] | [4] | [5] | [6] | [7] | [8]

CN(C)c1nc(N)c(C(=O)N=C(N)N)nc1Cl
inactive: [1] | [2] | [3] | [4] | [5] | [6] | [7] | [8]

Nc1c(S(=O)(=O)O)cc(Nc2ccc(Nc3nc(Cl)nc(Nc4ccc(S(=O)(=O)O)cc4)n3)c(S(=O)(=O)O)c2)c2c1C(=O)c1ccccc1C2=O
inactive: [1] | [2] | [3] | [4] | [5] | [6] | [7] | [8]

CN(C)C(N)=NCCC[C@H](N)C(=O)O
inactive: [1] | [2] | [3] | [4] | [5] | [6] | [7] | [8]

Fc1ccc(C(OCCCc2cnc[nH]2)c2ccc(F)cc2)cc1
inactive: [1] | [2] | [3] | [4] | [5] | [6] | [7] | [8]

COc1cc(N)c(Cl)cc1C(=O)OCCN1CCCCC1
inactive: [1] | [2] | [3] | [4] | [5] | [6] | [7] | [8]

NC1(C(=O)O)CCCCC1
inactive: [1] | [2] | [3] | [4] | [5] | [6] | [7] | [8]

CCCCCCCCCCCCCCC[C@H](O)[C@H](N)CO
inactive: [1] | [2] | [3] | [4] | [5] | [6] | [7] | [8]

O=C(O)c1cc(=O)c2c(Cl)cc(Cl)cc2[nH]1
inactive: [1] | [2] | [3] | [4] | [5] | [6] | [7] | [8]

N=C(N)c1ccc(N)cc1
inactive: [1] | [2] | [3] | [4] | [5] | [6] | [7] | [8]

COC(=O)[C@H](NC(=O)c1cc(-c2ccccc2)nc2ccccc12)c1ccccc1
inactive: [1] | [2] | [3] | [4] | [5] | [6] | [7] | [8]

C[C@@H]1C(=O)NC2=Nc3cccc(Cl)c3CN21
inactive: [1] | [2] | [3] | [4] | [5] | [6] | [7] | [8]

O=C1NC(c2cccc([N+](=O)[O-])c2)=CCN1c1ccccc1O
inactive: [1] | [2] | [3] | [4] | [5] | [6] | [7] | [8]

NCCS(=O)O
inactive: [1] | [2] | [3] | [4] | [5] | [6] | [7] | [8]

NS(=O)(=O)c1cccc2c1c([N+](=O)[O-])cc1nc(O)c(O)nc12
inactive: [1] | [2] | [3] | [4] | [5] | [6] | [7] | [8]

Ic1ccc(N2CCN(Cc3c[nH]c4ncccc34)CC2)cc1
inactive: [1] | [2] | [3] | [4] | [5] | [6] | [7] | [8]

C[N+](C)(CCCCCC[N+](C)(C)CCCN1C(=O)c2cccc3cccc(c23)C1=O)CCCN1C(=O)c2cccc3cccc(c23)C1=O
inactive: [1] | [2] | [3] | [4] | [5] | [6] | [7] | [8]

COc1cc(CNC(=O)CCCCCCC(C)C)ccc1O
inactive: [1] | [2] | [3] | [4] | [5] | [6] | [7] | [8]
